# Experimental data as given in PubChem BioAssay (NCI).
# The panel holds about 83,000 compounds, 20% with a hit somewhere; the sample as a whole holds those more often.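 Testing used 96-well plates and a 48-hour single-concentration exposure. Example: -40 means 40% of the starting cells died.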 A number with no mark means an inactive call. The source made the active and inactive calls. How the source made its calls: active means growth percent below 10; inactive means the rest.
# Test system: HL-60(TB) leukemia
# Experiment: NCI-60 one-dose screen, 48 h (100 = growth as untreated, 0 = no growth, -100 = all killed)
# Settings: 10 µM unless noted
row,Structure (SMILES),growth
1,CCc1ccc2c(c1)N(CCO)C1=C(C(=O)OC1)C2c1cccc(Cl)c1 (stereo not given),-19.4% (active)
2,CCCC1Cc2cc(-n3nc(C)c4c3CC(C)(C)CC4=O)cc(NC3CCC(O)CC3)c2C(=O)N1 (stereo not given),-8.17% (active)
3,CS(=O)(=O)c1ccc(Cl)c([N+](=O)[O-])c1,14%
4,CC(O)/C=C/C=C/C(O)CC/C=C/C(=O)NCC(C)(C)O (stereo not given),81.1%
5,O=C(Nc1ccc(OS(=O)(=O)c2ccccc2)cc1)C1CCCCC1,94%
6,Cc1ccc(S(=O)(=O)Oc2ccc3sc4cccc(NCCN(C)C)c4c(=O)c3c2)cc1,-64% (active)
7,Clc1ccc(-c2nnc(-c3ccco3)o2)cc1,94.1%
8,O=Cc1c[nH]c2ccc(NC(=O)OCc3ccccc3)cc12,200%
9,CN1CCN(CC(=O)Nc2ccc(-c3nc4ccccc4s3)cc2)CC1,96.4%
10,Fc1ccccc1CSc1ncnc2nc[nH]c12,90.4%
11,Cc1ccc(-c2c(Br)c(OC(=O)CO[C@@H]3C[C@H](C)CC[C@H]3C(C)C)c(-c3ccc(C)cc3C)c(Br)c2OC(=O)CO[C@H]2C[C@@H](C)CC[C@@H]2C(C)C)c(C)c1,101%
12,CCC(O)CC(CC)CO (stereo not given),94.2%
13,CCCCCCCCCCCCCCCCNc1ccccc1,8.47% (active)
14,Cc1n(Cc2ccc3ccccc3c2)c(Cl)c(Cl)[n+]1Cc1ccc2ccccc2c1,-34.6% (active)
15,COc1cc(C)ccc1Oc1nc(Nc2ccc(N3CCOCC3)cc2)ncc1NC(=O)Nc1cc(C(F)(F)F)cc(C(F)(F)F)c1,42.4%
16,O=C1c2c(c(=O)[nH]c3ccccc23)CCN1Cc1ccccc1,118%
17,Cc1ccc2nc(-c3ccc(N=Cc4ccccc4O)cc3)sc2c1,77.7%
18,Cc1ccc(/C(=N\N=C(N)N)c2ccccc2)cc1,-41.6% (active)
19,COc1ccc(-c2nc(SC(C)C)nc(NNC(N)=O)c2C#N)cc1,80.3%
20,O=C(/C=C/c1ccccc1Br)c1cccc(OCCCCOc2cccc(C(=O)/C=C/c3ccccc3Br)c2)c1,92%

row,Structure (SMILES),growth
1,CNCCNc1nc2ccccc2c2c(=O)c3cccc(OC)c3sc12,26.5%
2,C#Cc1ccc(-n2c(/C=C/c3ccc(O)c(OC)c3)nc3ncccc3c2=O)cc1,84.7%
3,Brc1ccc2[nH]cc(-c3nc(-c4c[nH]c5ccncc45)cs3)c2c1,-55.4% (active)
4,OCC1OC(O)C(O)C(O)C1O (stereo not given),120%
5,Cc1ccc(C2=C/C(=C/c3ccc(Br)cc3)C(=O)N2CCc2ccc(S(N)(=O)=O)cc2)cc1,96.7%
6,Nc1nn(C(=O)Nc2ccc(Cc3ccccc3)cc2)c2ccc(Cl)cc12,24.9%
7,CC(/C=C1\SC(=S)N(CC(=O)NC(Cc2c[nH]c3ccccc23)C(=O)O)C1=O)=C\c1ccccc1 (stereo not given),100%
8,CCN(CC)c1cc(C)c(Cc2c(OC)ccc3ccccc23)cc1C,82.2%
9,Cn1cc(-c2nc(-c3c[nH]c4ccncc34)cs2)c2cc(F)ccc21,-55.3% (active)
10,c1ccc2c(c1)nc(-n1ccnc1)c1nc3ccccc3n12,101%
11,CCCCNC(=O)C(=O)NCCCC,113%
12,O=C1/C(=C\c2cccnc2)SC(=S)N1CCc1ccc(O)cc1,18%
13,N#Cc1c(-c2ccccc2)cc(-c2ccc(Nc3nc(Nc4ccc(Cl)cc4)nc(Nc4ccc(Cl)cc4)n3)cc2)nc1N,15.6%
14,C/C(=C(/c1ccc(Cl)cc1)c1ccc(OCCN2CCCC2)cc1)c1ccccc1,70.4%
15,COc1cc(/C=C\c2cc(OC)c(OC)c(OC)c2)cc(NS(=O)(=O)c2ccc(Cl)cc2)c1OC,-31% (active)
16,COc1ccc(C2CC(c3ccc4ccccc4c3)=NN2c2nc(O)c(C3=c4cc(Cl)ccc4=NC3=O)s2)cc1 (stereo not given),-6.68% (active)
17,O=c1oc2ccc(Cl)cc2c(=O)n1-c1ccc(Cl)cc1F,-44.5% (active)
18,Cc1ccc(NSc2ccccc2[N+](=O)[O-])cc1,-6.97% (active)
19,O=C(NCCO)Nc1ccc(-c2nc(N3CCOCC3)c3cccn3n2)cc1,24.2%
20,CCOC(=O)c1c2ncccc2n2c(=O)n(-c3ccc(Cl)cc3)nnc12,80.5%
